mHTT-CaM PPI inh: inhibitors of human mutant huntingtin-calmodulin interaction; P42858; AlphaScreen His-mHTT/GST-CaM binding, luminescence; inhibition, % at 15 µM; hit rate 3.6% among 190,000; AID 1671202;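 also: 0% = both proteins with DMSO and 100% = one protein alone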
Pf apPOL inh: Pf-apPOL DNA polymerase inhibition | Recombinant Pf-apPOL, molecular beacon fluorescence, 1.5 h | hit rate 0.25% among 210,000 | inhibition, % at 10 µM
The depositor's hits bear a star; i = inactive; nt = not tested or not shown. This is one part of a sample in which hits are shown more often than they occur. Rule as the data show it: active = inhibition above about 50%; inactive = the rest.

SMILES | mHTT-CaM PPI inh | Pf apPOL inh
Cc1cccc(NC(=O)CN2C(=O)N/C(=C\c3ccc(Br)cc3)C2=O)c1 | 2 | -4
COc1ccc(-c2coc3c4c(ccc3c2=O)OCN(C2CCCCC2)C4)cc1 | 14 | -27
NS(=O)(=O)c1ccc(NC(=O)CSc2nnc(-c3ccco3)c(-c3ccco3)n2)cc1 | 40 | -1
Cc1ccc(NC(=O)C2CC(=O)N(CCc3c[nH]c4ccc(Cl)cc34)C2)cc1C (stereo unspecified) | 100* | -2
COc1cc(NC(=O)CSc2nnc(-c3ccco3)c(-c3ccco3)n2)cc(OC)c1 | 97* | -2
Cc1ccccc1CNC(=O)C1(C)CCCN(S(=O)(=O)c2ccc(F)c(Cl)c2)C1 (stereo unspecified) | 84* | -2
COc1cccc(C2CC(c3cccc(C)c3)=NN2C(=O)CN2CCCC2)c1 (stereo unspecified) | 100* | 6
Cc1cc(OCC(=O)N2CCCCC2CCN2CCCC2)ccc1Cl (stereo unspecified) | 14 | -10
CCCc1oc2cc(OCC(=O)OC)c(CC)cc2c(=O)c1-c1ccc2c(c1)OCCCO2 | -1 | -1
COc1cc(C=Nc2c(-c3ccc(O)c(OC)c3)nc3ccccn23)ccc1O | 60* | 7
O=C(c1ccsc1)N1CCC(CCOc2ccc(F)cc2)CC1 | -11 | -4
O=C(NCc1ccccn1)C1CCN(c2ccc(Br)cc2F)C1=O (stereo unspecified) | 20 | -13
COc1ccc(C(=O)NCCC23CC4CC(CC(C4)C2)C3)cc1 | -29 | -2
N/C(=N\OC(=O)N1c2ccccc2Sc2ccccc21)c1cccc([N+](=O)[O-])c1 | i | 0
Oc1ccc(/C=N/n2cnnc2)c(O)c1 | i | nt
CCCCN1C(=O)C(C)(C(=O)Nc2cc(Cl)ccc2OC)Oc2cccnc21 (stereo unspecified) | -31 | -9
CNC(=O)c1ccc2c(c1)N(C(=O)c1ccc(OC)cc1)CC2 | 100* | -1
CC(C)c1nn(-c2ccc(Cl)c(Cl)c2)c(C(C)C)c1C(=O)N1CCOCC1 | 67* | -2
O=C1/C(=C/c2ccc(Br)o2)CC/C1=C\c1ccc(Br)o1 | 96* | -4
N#CN=C(SCC(=O)NC1CCCCC1)SCC(=O)NC1CCCCC1 | -9 | -3
Cc1ccc(S(=O)(=O)N2CCC(=O)N(CCOCc3cccc(C(F)(F)F)c3)CC2)cc1 | 7 | -1
Cc1ccc(S(=O)(=O)Nc2ccc(Nc3ccc(-n4cccn4)nn3)cc2)c(C)c1 | 100* | -2
CCCn1cc(SCC(=O)NCCc2ccc(OC)c(OC)c2)c2ccccc21 | 20 | -1
Cc1ccc(CCNC(=O)c2c[nH]n3c(=O)c(Cc4ccccc4F)c(C)nc23)cc1 | 31 | -15
Cc1nc2c(C(=O)NCc3ccccc3Cl)c[nH]n2c(=O)c1Cc1ccccc1F | 31 | -10
SMILES | mHTT-CaM PPI inh | Pf apPOL inh
Cc1c(C=CC(=O)Nc2nccs2)sc2ccccc12 | nt | -2
Cc1ccc(C)c(C2=NN(C(=O)CN3CCOCC3)C(c3ccccc3C)C2)c1 (stereo unspecified) | 85* | -4
COCCNC(=O)CCC1CCCN(C(=O)Nc2ccccc2)C1 (stereo unspecified) | -6 | -8
C(=Cc1nc(-c2cccc(-c3ccn[nH]3)c2)no1)c1ccccc1 | 1 | 2
O=C(O)/C=C/c1c[nH]c2ccccc12 | 2 | nt
O=C(/C=C/c1ccccc1)NC(Nc1cccnc1)C(Cl)(Cl)Cl (stereo unspecified) | 31 | 0
CC(C)(C)C(=O)OCC(N)=NOC(=O)c1ccc([N+](=O)[O-])cc1 | nt | 3
O=C(Nc1ccc([N+](=O)[O-])cc1)c1ncn[nH]1 | 88* | -3
O=C(NCCNc1cc(-n2cccn2)ncn1)c1c[nH]c2ccccc12 | 5 | -5
COc1ccc(OCC2c3cc(OC)c(OC)cc3CCN2C(=O)c2ccc(C)cc2)cc1 (stereo unspecified) | 77* | 2
CC1(C)Cc2nc3sc(C(=O)O)c(N)c3cc2CS1 | 51* | 0
CC(C)c1cc(C2CCCN2Cc2cc(F)cc(F)c2)no1 (stereo unspecified) | -28 | -11
CCn1ccc(C(=O)N2CCCC2c2ccc(OC)cc2)n1 (stereo unspecified) | -4 | 0
N#CC(=C1SCCS1)c1ccc([N+](=O)[O-])cc1 | nt | -10
O=C(NCCc1ccccc1)N1CCCC1c1ccc(Cl)cc1 (stereo unspecified) | 0 | -4
Cc1onc(-c2ccccc2)c1C1=N/C(=C/c2ccccc2Cl)C(=O)O1 | -6 | 1
COc1cccc(Nc2nc(-c3cc(C)ccc3C)cs2)c1 | 63* | -2
Cc1ccc(-c2nc(C(=O)NCc3ccc(F)cc3)cs2)n1C | 85* | -5
O=C(CSc1cn(Cc2ccc(F)cc2)c2ccccc12)N1CCCCCC1 | 70* | -8
Cn1c2c(c(=O)n(C)c1=O)COC2=O | -6 | nt
Cc1cc(C)cc(NC(=O)C(=O)NCCc2cccs2)c1 | -12 | -9
O=C(CSc1nnc(-c2ccc(Cl)cc2)n1-c1ccccc1)N1CCCCC1 | 7 | -3
CSc1nnc2c(n1)OC(/C=C/c1ccco1)Nc1ccccc1-2 (stereo unspecified) | 46 | 0
CCC(=O)Nc1cc(C(=O)NCc2cc(F)cc(F)c2)c2ccc(C)nc2c1 | 54* | 0

Source: PubChem BioAssay
